# Source: PubChem
# HePTP inhibitor = human HePTP phosphatase inhibition. P35236. recombinant HePTP phosphatase activity, OD absorbance. inhibition, % at 20 µM. 110,000 tested, 0.64% active. AID 521; in the data active = inhibition above about 50%; inconclusive = no clear call, values can overlap the other calls
# Target sequence (P35236 whole entry, looked up): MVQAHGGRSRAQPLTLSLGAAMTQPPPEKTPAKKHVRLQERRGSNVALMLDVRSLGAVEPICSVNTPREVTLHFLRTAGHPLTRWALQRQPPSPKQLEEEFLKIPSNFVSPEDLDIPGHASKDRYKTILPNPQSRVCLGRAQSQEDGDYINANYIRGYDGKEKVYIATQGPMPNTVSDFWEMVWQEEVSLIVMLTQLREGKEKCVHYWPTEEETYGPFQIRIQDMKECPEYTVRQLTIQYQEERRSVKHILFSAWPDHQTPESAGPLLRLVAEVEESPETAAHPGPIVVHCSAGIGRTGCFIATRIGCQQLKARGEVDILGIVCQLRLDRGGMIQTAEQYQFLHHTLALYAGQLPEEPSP
# BAP1 block = human BAP1 deubiquitinase inhibition | AID 436 | calls only at 20 µM | recombinant BAP1, Ub-AMC hydrolysis fluorescence kinetic; stronger effect = lower value | 72,000 tested, 0.48% active;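 active = activity remaining at or below 50% of control, provided the compound also passes the data quality filters; inactive = the rest, including low values that fail the filters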
# Cdc25B inh = human M-phase inducer phosphatase 2 inhibition | P30305 | recombinant Cdc25B, OMFP fluorescence Ex485/Em525 | inhibition, %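 (compounds tested at 10 µM final in the well)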 | 65,000 tested, 0.1% active | AID 368; in the data active = inhibition above about 50%
# DUSP1 inh = human dual specificity phosphatase 1 inhibition | inhibition, %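 (compounds tested at a single concentration somewhere between 10 and 100 µM)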 | P28562 | 65,000 tested, 0.15% active | recombinant MKP-1, OMFP hydrolysis fluorescence | AID 374;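 active = inhibition above about 50%, limit read from the data; inconclusive = inhibition over screen mean plus 3 SD, below that limit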
# Hsp90 block = displaces geldanamycin probe from tumor Hsp90. P07900. 64,000 tested, 0.35% active. AID 429. NCI-N417 lysate Hsp90, Cy3B-geldanamycin FP displacement. inhibition, % at 30 µM;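 active = inhibition above 50%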
# BAP1 inh confirm = confirmation of human BAP1 enzyme inhibitors; AID 753; % of control activity, % at 20 µM; purified BAP1, Ub-ethyl ester hydrolysis, HPLC; stronger effect = lower value; 310 tested, 8% active; shares compounds with BAP1 block;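 active = percent of control activity at or below 60%; inconclusive = HPLC trace unusable from injection failure or solvent front hiding peaks; inactive = the rest, plus ubiquitin peak ratio over a set limit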
# Numbers stand for hits; n = inactive; u = inconclusive; x = no result given; + = active, no number. Most compounds without a hit are left out; they make up all but 1.1% or so of the library.
SMILES,HePTP inhibitor,BAP1 block,Cdc25B inh,DUSP1 inh,Hsp90 block,BAP1 inh confirm
Cc1onc(-c2ccccc2Cl)c1C(=O)Nc1ccc(-n2nncc2-c2ccco2)cc1,n,x,n,n,n,x
Cc1cc(NC(=O)c2cc(Cl)ccc2Cl)no1,n,n,n,n,n,x
CCOC(=O)c1c(NC(=O)c2cccs2)sc(C)c1CC,n,+,n,n,n,59
CN(C)c1ccc(NC(=O)CSc2nc3ccccc3c(=O)n2C2CCCCC2)cc1,n,+,n,n,n,57
CCOc1cccc(C=Nc2cccc(NC(=O)c3ccc(F)cc3)c2)c1O,x,n,x,x,x,x
CC(C)OC(=O)c1c(NC(=O)CCn2nnc3ccccc32)sc2c1CCCC2,n,+,n,n,n,n
Cc1cc(S(=O)(=O)N2CCN(c3c(C)cccc3C)CC2)ccc1F,x,n,n,n,n,x
CCCCOc1ccc(NC2=NC3(CCCC3)N=C(N)N2)cc1,n,+,n,n,n,n
O=C(CSc1nnc(C2CC2)n1Cc1ccccc1)c1cc2ccccc2o1,n,+,n,n,n,n
CCn1c2ccccc2c2cc(NC(=O)CSc3nnc(C4CC4)n3Cc3ccco3)ccc21,n,+,n,n,n,n
Cc1cc(C)cc(NC2=NC3(CCCCC3)N=C(N)N2)c1,n,n,n,n,n,x
O=C(COc1cccc2ccccc12)Nc1ccc2c(c1)OCO2,n,x,x,x,x,x
Cc1csc(NC(=O)c2cc3c(s2)CCC3)n1,n,x,n,n,x,x
COc1ccc(NC(=O)c2c(C)c(-c3ccc(C)cc3)nc3ccccc23)c(OC)c1,n,x,x,x,x,x
Cc1csc(NC(=O)c2cc3c(s2)-c2ccccc2OC3)n1,n,+,n,n,n,n
CCOC(=O)c1oc2ccc(S(=O)(=O)n3nc(-c4ccc(OC)cc4)cc3N)cc2c1C,n,+,n,n,n,n
Cn1c(CN2CCCC2)c(-c2ccccc2)c2cc([N+](=O)[O-])ccc21,n,x,x,x,x,x
O=C(Nc1ccccc1)C1=C(O)CC(c2ccoc2)CC1=Nc1ccccc1 (stereo unspecified),n,+,n,n,n,u
O=C(Nc1ccccc1NC(=O)NC1CCCCC1)NC1CCCCC1,n,+,n,n,n,n
COc1ccc(OC)c2c1sc(=NC(=O)c1ccco1)n2C,n,+,n,n,n,n
COC(=O)CN1C(CCN2CCOCC2)=Nc2ccc(Br)cc2C1c1ccccc1 (stereo unspecified),n,x,x,x,x,x
c1ccc(-c2cc(-c3nn4c(-c5ccco5)nnc4s3)c3ccccc3n2)cc1,n,+,n,n,n,n
O=S(=O)(c1ccccc1)N1CCN(CCCc2ccccc2)CC1,n,x,x,x,x,x
O=C(Cc1cccs1)NNC(=O)c1cccc(Cl)c1,n,x,x,x,x,x
COc1ccc(C2=C(Nc3cccc([N+](=O)[O-])c3)c3ccccc3C2=O)cc1,n,x,x,x,x,x
SMILES,HePTP inhibitor,BAP1 block,Cdc25B inh,DUSP1 inh,Hsp90 block,BAP1 inh confirm
Cc1ccc(NCC(=O)N/N=C\c2ccccc2OCC(=O)O)cc1,n,x,x,x,x,x
Nc1nn(S(=O)(=O)c2cccc3nsnc23)cc1-c1ccc(Br)cc1,n,+,n,n,n,u
O=C(NCc1ccc2c(c1)OCO2)c1ccc2c3c(cccc13)CC2,n,x,x,x,x,x
O=C(N/N=C/c1ccc(OCc2ccccc2)cc1)C(O)c1ccccc1 (stereo unspecified),n,x,x,x,x,x
Cc1cc(NC(=O)c2ccc(COc3ccc(Cl)c(C)c3)o2)no1,n,+,n,n,n,n
Cc1cccc2cc(CN(Cc3cccs3)C3(c4nnnn4C4CCCC4)CCCC3)c(=O)[nH]c12,n,+,n,n,n,n
COc1ccc(-n2nc(C(=O)Nc3ccc4c(c3)OCO4)c3c4ccccc4n(C)c3c2=O)cc1,n,+,n,n,n,n
Cc1c(Cl)cccc1NC(=O)NC1CCCCC1,n,n,n,n,n,x
Cc1ccc(-n2nnnc2SCC(=O)Nc2ccc3c(c2)COC3=O)cc1C,n,+,n,n,n,n
O=c1[nH]c(SCc2ccc(F)cc2)nc2c1cnn2-c1ccc(F)cc1,n,+,n,n,n,57
Cc1ccc(NC(=O)CN(c2c(C)n(C)n(-c3ccccc3)c2=O)S(=O)(=O)c2ccccc2)cc1,n,x,x,x,x,x
Cc1cc(C)c2[nH]c(=O)c(CN(Cc3ccc4c(c3)OCO4)Cc3nnnn3C3CCCC3)cc2c1,n,+,n,n,n,n
CCOc1cc(N2CCOCC2)c(OCC)cc1NC(=O)Cc1ccc(OC)c(OC)c1,n,n,n,n,n,x
CCOc1cccc2sc(NC(=O)c3ccc(Br)s3)nc12,n,+,n,n,n,n
Brc1ccc(C2Nc3cccc4cccc(c34)N2)o1,n,+,n,n,n,n
CCn1nc(C)c(Oc2ccccc2O)c1C,n,n,n,n,n,x
CC(C)(C)C1CCc2c(sc(NC(=O)C3CCCCC3C(=O)O)c2C(N)=O)C1 (stereo unspecified),n,x,x,x,x,x
Cc1cc(S(=O)(=O)N2CCN(c3ccccc3C)CC2)ccc1F,n,+,n,n,n,n
O=C(CSc1nnc(COc2ccc3c(c2)CCCC3)o1)Nc1ccc(F)cc1,n,+,n,n,n,n
